This note sets out measurements from PubChem BioAssay AID720540 (National Center for Advancing Translational Sciences (NCATS), 2013).

Hit rate of the full screen: of about 1,300 compounds, about 460 (35%) were called active. Roughly 39% stayed inconclusive and do not appear here. Calls come from the whole dose curve; as a rule, active = well fitted inhibition curve with a large enough effect; inconclusive = small, poorly fitted or top-dose-only effect; inactive = flat fitted curve, though single readings scatter. The list shows a part of the results.
Potency is the fitted concentration of half-maximal effect.

Protein phosphatase EYA2 (Homo sapiens), sequence (O00167 whole entry, looked up): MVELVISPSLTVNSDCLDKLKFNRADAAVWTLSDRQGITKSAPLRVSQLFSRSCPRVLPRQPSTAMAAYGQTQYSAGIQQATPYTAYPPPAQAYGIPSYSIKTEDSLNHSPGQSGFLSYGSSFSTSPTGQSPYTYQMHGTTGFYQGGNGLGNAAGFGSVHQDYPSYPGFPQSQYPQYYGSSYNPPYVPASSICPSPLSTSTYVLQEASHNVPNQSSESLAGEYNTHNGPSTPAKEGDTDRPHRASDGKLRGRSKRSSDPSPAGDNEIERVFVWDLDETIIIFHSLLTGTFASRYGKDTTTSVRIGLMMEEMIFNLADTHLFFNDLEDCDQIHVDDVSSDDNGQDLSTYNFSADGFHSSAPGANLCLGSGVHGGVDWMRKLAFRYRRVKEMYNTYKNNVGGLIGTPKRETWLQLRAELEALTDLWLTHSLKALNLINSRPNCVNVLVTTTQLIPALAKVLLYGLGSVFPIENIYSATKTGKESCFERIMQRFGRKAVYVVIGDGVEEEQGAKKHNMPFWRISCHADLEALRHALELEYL

This assay addresses Protein phosphatase EYA2 (Homo sapiens) (UniProt O00167). Kind of assay: qHTS for Inhibitors of the Phosphatase Activity of Eya2: Confirmatory Assay for Cherry-picked Compounds. Note: nearly all actives have a fitted effect of over 65% in size. The conditions noted are these: purified EYA2 phosphatase activity, qHTS confirmation; series mostly up to 46.1 µM. The method in brief: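 Eya2 (0.2 uM working solution) preincubated 10 min at room temperature with compound in pH 7.5 HEPES buffer with MgCl2, BSA, DTT. OMFP added (50 uM working solution), 10 min more; fluorescence 485/525 nm, normalized to EGTA and DMSO.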
Background: Quantitative high-throughput screening tests each substance at several concentrations.
For the compound `CCOc1ccccc1O[C@H](c1ccccc1)[C@H]1CNCCO1`, the Potency entry was “inactive”.

Take `O=C(O)/C=C/C(=O)Nc1ccc2c(c1)C(=O)c1ccccc1C2=O`: the Potency was 16.9 µM (active).

For the compound `CCC(C)c1ccc2oc(-c3ccc(NC(=O)c4ncn[nH]4)cc3)nc2c1` (stereo not drawn), the Potency was 15.1 µM (active). Under `O=C(CSc1ccc2c(c1)OCCO2)Nc1ccc2c(c1)OCO2` stands “inactive”; under `O=C(c1cccs1)N1CCC(c2nc3c(nnn3Cc3cccc(Cl)c3)c(=O)[nH]2)CC1`, 10.7 µM (active).

Take `COc1cc(N)c(Cl)cc1C(=O)N[C@H]1CCN(CCCOc2ccc(F)cc2)C[C@H]1OC`: the Potency result is “inactive”. Under `COc1ccc(C(NC(C)=O)c2cc(Cl)c3cccnc3c2O)cc1OC` (stereo not drawn) stands 1.69 µM (active); under `Cc1ccc(NC(=O)c2cc(=O)c3ccccc3o2)cc1S(=O)(=O)N1CCCCC1`, 12 µM (active); under `O=C1C(=O)C(c2ccc(O)cc2O)Oc2cc(O)cc(O)c21` (stereo not drawn), 8.49 µM (active). With `COc1ccc(C(=O)Nc2nnc(-c3ccccc3)o2)cc1OC`, the Potency is 19 µM (active). To `COc1ccc(Nc2nc(N)nc(CSC(=S)N3CCCCC3)n2)cc1` belongs “inactive”.

Turning to `O=C(CSc1nnc2c(Cl)cc(Cl)cn12)NC1CCS(=O)(=O)C1` (stereo not drawn), the Potency entry is “inactive”. As for `O=C(O)c1ccccc1-c1ccccc1C(=O)Nc1ccc2oc(=O)c3ccccc3c2c1`, the Potency is 8.49 µM (active). To `CCC(=O)NC(=S)Nc1ccc(NC(=O)COc2ccc([N+](=O)[O-])cc2)cc1` belongs “inactive”; to `Cc1c(CCC(=O)NCCCCCC(=O)O)c(=O)oc2cc3occ(-c4ccccc4)c3cc12`, 15.1 µM (active). Take `Cc1cc(C(=O)O)ccc1-n1c(C)cc(C=C2C(=O)c3ccccc3C2=O)c1C`: the Potency result was “inactive”. As to `O=C(O)c1ccc2c(=O)n3cc(C(=O)c4ccccc4O)cc(Cl)c3nc2c1`, the Potency is 15.1 µM (active). In the case of `COc1ccccc1NC(=O)CCCCCN1C(=O)c2cccc3cccc(c23)C1=O`, the Potency entry is “inactive”. Consider `O=C(O)c1ccccc1-c1ccccc1C(=O)Nc1ccc2c(c1)[nH]c(=O)c1ccccc12`, for which the Potency was 7.57 µM (active). Under `N#Cc1c2nc3ccccc3nc2n2cc(NC(=O)c3ccc(F)cc3)ccc12` stands 4.26 µM (active); under `CC12CC3(C)CC(C)(C1)CC(C(=O)NC(=S)N1CCOCC1)(C2)C3`, “inactive”. Under `O=C(Oc1ccc(C(=S)N2CCOCC2)cc1Br)c1ccccc1F` stands 16.9 µM (active); under `CCOc1cccc(CN2CCC(CCC(=O)NC3CC3)CC2)c1O`, “inactive”. Under `O=C(Cn1c(C(=O)N2CCc3ccccc3C2)cc2sccc21)c1ccccc1` stands “inactive”; under `CCOC(=O)c1ncccc1NC(=O)CC(=O)Nc1cccnc1C(=O)OCC`, 3.79 µM (active); under `Cc1c(C(=O)O)c(O)cc2c1C(=O)c1c(O)c([C@H]3O[C@H](CO)[C@@H](O)[C@H](O)[C@H]3O)c(O)c(O)c1C2=O`, 16.9 µM (active). Consider `COc1cc2c(cc1OC)-c1cc(Nc3ccc(C)cc3)nc(=O)n1CC2`, for which the Potency is 5.36 µM (active). To `COc1cc2[nH]cc(C(=O)NCc3ccccc3)c(=O)c2cc1OC` belongs 5.36 µM (active); to `COc1ccccc1C(CCNCc1ccc(N(C)C)cc1)c1ccc(OC(C)C)cc1` (stereo not drawn), 6.01 µM (active); to `O=C(O)c1cc(N2N=C(C(F)(F)F)/C(=C/C=C/c3ccco3)C2=O)ccc1Cl`, 1.51 µM (active). In the case of `Cc1cc(C)nc(-n2nc(C)cc2NC(=O)c2cc3ccccc3oc2=O)n1`, the Potency is 5.36 µM (active). Turning to `CCCc1cc(=O)[nH]c(SCC(=O)Nc2ccc(C)cc2)n1`, the Potency result is “inactive”. Regarding `CCC(C)C(CO)NC(=O)/C=C/[C@H]1O[C@@H](n2cnc3c(NC(=O)c4ccccc4)ncnc32)[C@H](O)[C@@H]1O` (stereo partly drawn), the Potency entry is “inactive”.

Regarding `O=C(CSc1ccc2nnc(-c3ccccn3)n2n1)Nc1ccccc1C(F)(F)F`, the Potency is 19 µM (active). To `N=C1/C(=C/c2ccc(-c3cccc(C(=O)O)c3)o2)C(=O)N=C2SC=C(c3ccccc3)N12` belongs “inactive”; to `O=c1c(O)cccc2cc(O)c(O)c(O)c12`, 8.49 µM (active). For the compound `COc1cc2nc(/C=C/c3ccc(N(C)C)cc3)sc2cc1SC`, the Potency was 19 µM (active).

Take `CN(CC(=O)Nc1cccc(F)c1)C(=O)c1ccc(COc2ccccc2)cc1`: the Potency entry was “inactive”. Consider `O=C(Cc1cccs1)Nc1ccc2c(c1)C(=O)OC2`, for which the Potency result was “inactive”. On to `Cc1cnc(C(=O)Nc2ccccc2-c2ccc(C)o2)cn1`, for which the Potency result is “inactive”. Regarding `Cc1nc(COC(=O)c2c(C)nn(-c3ccccc3)c2C)cs1`, the Potency result is “inactive”. Regarding `COc1ccc2ccccc2c1C=NN1CCCCC1`, the Potency was 16.9 µM (active).

For `COc1ccc(/C=C2\CCc3ccccc3C2=O)cc1CN1CCOCC1`, the Potency result was “inactive”. As to `CCOC(=O)/C(C#N)=C/c1ccc(OC(=O)c2ccccn2)cc1`, the Potency is 8.49 µM (active). To `O=C1/C(=C/c2ccco2)SC(=S)N1c1cccnc1` belongs 12 µM (active); to `CCOc1ccc(/C=C2\SC(=S)N(CCC(=O)Nc3ccc(C(=O)O)cc3)C2=O)cc1`, 19 µM (active).

For `COc1ccc(C(=O)N2CCOCC2)cc1S(=O)(=O)N1CCCc2ccccc21`, the Potency entry was “inactive”. Under `Cn1c(=O)n(Cc2ccc(F)cc2)c(=O)c2c1nc1n2CCN1Cc1ccco1` stands 16.9 µM (active); under `CCOc1ccc2[nH]c3nc(SCC(=O)NC4CCCC4)nnc3c2c1`, “inactive”; under `CCNc1ccc2noc3c2c1C(=O)c1ccccc1-3`, 6.75 µM (active). Take `COc1ccc(C(NC(C)=O)c2ccc3cccnc3c2O)cc1OC` (stereo not drawn): the Potency is 1.69 µM (active). To `O=S(=O)(Nc1cccc2cccnc12)c1ccccc1Br` belongs 16.9 µM (active); to `CCSc1nc2ccccc2n1C(=O)c1ccc(S(=O)(=O)N2CCCCC2)cc1`, “inactive”. To `CCCC(=O)Nc1ccc(NC(=S)NC(=O)c2cccs2)cc1` belongs “inactive”. Under `O=S(=O)(c1ccc(Cl)cc1)N1CCOCC1` stands “inactive”; under `Cc1ccc(Nc2c(-c3ccccn3)nc3ccc(C)cn23)cc1`, 4.26 µM (active); under `Cc1cc(NC(=O)CS(=O)(=O)c2cn(Cc3cccc(Br)c3)c3ccccc23)no1`, “inactive”. As to `COC(=O)c1ccc(NC(=O)c2ccc3c(c2)C(=O)N(Cc2cccnc2)C3=O)cc1`, the Potency result was “inactive”.

For `CCOC(=O)c1c2ccc(OCC(=O)NN)cc2n2ccccc12`, the Potency result is “inactive”. Under `CC1CCCN(c2ccc3nc4ccccc4c(=O)n3n2)C1` (stereo not drawn) stands 13.5 µM (active); under `CN(C)c1ccc(/C=C2\C=Cc3ccccc32)cc1`, 6.01 µM (active); under `Cc1c(CC(=O)NCCCC(=O)O)c(=O)oc2cc3occ(-c4ccccc4)c3cc12`, 19 µM (active).

Regarding `CCCCC1=CC2=C(c3ccco3)C(=O)C(C)(OC(=O)c3ccc(OC)cc3)C(=O)C2=CN1CCc1ccccn1` (stereo not drawn), the Potency result is “inactive”. Under `O=C(C1CCN(c2nnc(-n3cccc3)s2)CC1)N1CCOCC1` stands “inactive”; under `Nc1ccc2nc3c(=O)[nH]c(=S)[nH]c3nc2c1`, 6.01 µM (active); under `CS(=O)(=O)c1ccc(-c2nnc(NC(=O)C3=COCCO3)o2)cc1`, “inactive”. For `CC1C=CCC2C(=O)N(c3ccc(OC(=O)c4ccco4)cc3)C(=O)C12` (stereo not drawn), the Potency is 7.57 µM (active). `COc1ccccc1/C=C/C=N/N1CCN(Cc2cccc3ccccc23)CC1`: the Potency is 8.49 µM (active).

With `COc1cc(NC(=O)c2ccc(S(=O)(=O)N(C)c3ccccc3)cc2)cc(OC)c1`, the Potency entry was “inactive”. To `COc1cccc(NC(=O)c2ccc3c(c2)CCN3S(C)(=O)=O)c1` belongs “inactive”; to `O=C(CNC(=O)c1[nH]cnc1C(=O)N[C@@H](Cc1ccccc1)C(=O)OCc1ccccc1)OCc1ccccc1`, “inactive”; to `CC(C(=O)O)N1C(=O)/C(=C/C=C/c2ccco2)SC1=S` (stereo not drawn), 3.79 µM (active).

For the compound `Oc1c(Br)cc(Br)cc1CNc1cccc2cccnc12`, the Potency is 7.57 µM (active). As to `Cc1cc(C)c2nc(SCC(=O)N(C)C3CCS(=O)(=O)C3)cc(C)c2c1` (stereo not drawn), the Potency result is “inactive”.

`Cc1cc(O)cc(O)c1/C=N/NC(=O)c1ccc2c(c1)OCCO2`: the Potency is 7.57 µM (active). To `Cc1cccc(NC2=C(NCCO)C(=O)c3ccccc3C2=O)c1` belongs 16.9 µM (active). Under `CCOc1cc(C(=O)NC(C)CCc2ccccc2)cc(OCC)c1OCC` (stereo not drawn) stands “inactive”; under `Cc1cccc(S(=O)(=O)C(C#N)c2nc3ccccc3nc2N2CCOCC2)c1` (stereo not drawn), “inactive”; under `Cc1sc(NC(=O)C2=COCCO2)c(C(N)=O)c1C`, 7.57 µM (active). Take `N#CC1=C(N)n2c(s/c(=C\c3cccs3)c2=O)=C(C#N)C1c1cccs1` (stereo not drawn): the Potency is 19 µM (active). To `S=C(Nc1ccc2c(c1)OCCO2)Nc1ccc2c(c1)OCO2` belongs “inactive”.

For the compound `CCCC(=O)NC(=S)Nc1sc2c(c1C(N)=O)CCC2`, the Potency entry was “inactive”. Regarding `COc1cc(/C=C2\C(C)=C(C#N)c3nc(N)c(C#N)c(C)c32)ccc1OCC(=O)O`, the Potency is 16.9 µM (active). As to `COC(=O)c1ccccc1NC(=S)NC(=O)c1ccc(C)cc1`, the Potency is 13.5 µM (active).

Consider `CCOc1ccc(S(=O)(=O)NCc2ccc(C)cc2)c2cccnc12`, for which the Potency result was “inactive”.

As to `Cn1ccc2c(N3CCCC3)cc3c(c21)C1CCC3C1` (stereo not drawn), the Potency was 21.3 µM (active).

As for `CCc1cc2c(=O)[nH]c(-c3ccccn3)nc2s1`, the Potency was 1.69 µM (active). To `Cc1oc2c(Cl)c(Cl)c(O)c(CN(C)C)c2c1C(=O)c1ccc(Cl)cc1` belongs 19 µM (active); to `COc1ccc(CCNc2nc(-c3ccccn3)cs2)cc1OC`, 7.57 µM (active); to `O=C1C(NS(=O)(=O)c2ccc(Br)cc2)=C(N2CCCCC2)C(=O)c2ccccc21`, 8.49 µM (active). To `O=C(Oc1ccc2c(c1)OCC2=O)c1ccc(Cl)cc1` belongs 2.39 µM (active); to `COc1ccc(N2CCN(C(=O)c3cc(-c4cc(OC)ccc4OC)nc4ccccc34)CC2)cc1`, 16.9 µM (active). To `Cc1ccc(C)c2c(/C=C/c3ccc(N(C)C)cc3)ccnc12` belongs 5.36 µM (active).
